KDM5B inh – KDM5B demethylase inhibition; Potency, µM (doses to about 57.7 µM), most hits filed as inhibitors; Q9UGL1; KDM5B demethylase, FDH-coupled NADH fluorescence (FDH is formaldehyde dehydrogenase); 220,000 tested, 2.6% active; active means well fitted inhibition curve with a large enough effect; inconclusive means small, poorly fitted or top-dose-only effect; inactive means no such curve, though single readings can be large or run the other way; further: nearly all actives have a fitted effect of over 70% in size
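KDM5BΔAP (200 nM final) in 50 mM HEPES pH 7.5, 0.01% Tween-20 was preincubated 10 min at RT with compound over a concentration range. Substrate mix (H3K4me3 12.5 µM, α-KG 25 µM, Fe²⁺, ascorbate, NAD⁺, FDH) was added, and NADH fluorescence change over 30 min gave dose-response curves.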
IP6K1 inh – blocks human inositol hexakisphosphate kinase 1; activity change, % (series mostly up to about 58 µM); 140,000 tested, 0.81% active; AID 1645851; IP6K1 kinase, ADP-Glo luminescence, 2 h; active compounds read low; in the data active means activity change below about -25%
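ADP-Glo luminescence measures ADP made by human IP6K1 during a 2 h RT reaction with ATP/IP6 (mix at 1.3 mM/130 uM); top library doses 57.5 and 19.1 uM final.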
Numbers stand for hits; 0 = inactive; ? = inconclusive; - = no result given; ! = a repeat was not active. The list is not random: actives were taken first. Their share in the collection is about 2.8%.

SMILES	KDM5B inh	IP6K1 inh
N#Cc1ccccc1-c1ccc(-c2cn(Cc3nnc4ccccn34)nn2)o1	28µM	0
O=C(COc1ncnc2ccccc12)Nc1cccc(F)c1	0	-
CCC(=O)N1CC(C(=O)N2CCN(c3ccccn3)CC2)C2(CCOCC2)C1 (stereo not drawn)	32µM	0
Cc1ccc(Cl)cc1-n1nc(-c2c(C)nc3scc(CC(=O)NCC(C)C)n3c2=O)cc1C	22µM	0
COc1cccc(-c2ccc(C(=O)N3CCC(C(=O)NCC4CC4)CC3)cc2)c1	-	0
COC(=O)COc1cccn2c(=O)c(-c3cc(C)n(-c4ccc(Cl)c(Cl)c4)n3)c(C)nc12	28.2µM	0
COc1cccc(-c2nn(-c3ccccc3)c(OC(C)=O)c2-c2ccc(NC(=O)c3ccco3)cc2)c1	?	0
O=C(NC1CCN(CCn2nc3n(c2=O)CCCC3)C1)c1ccc(C(F)(F)F)cc1 (stereo not drawn)	-	0
COc1ccc(-c2cc3c(ccn3C(C)C)c(C(=O)NCc3c(C)cc(C)[nH]c3=O)n2)cc1	25µM	0
CN1CC(=O)N(c2ccccc2)Cc2c1ncnc2N1CCOCC1	0	0
CCCc1noc(-c2ccn3c(CNC(=O)c4c(F)cccc4F)nnc3c2)n1	28µM	0
CCOc1ccc(N(C(=O)CC(C)C)S(=O)(=O)c2ccc3c(c2)oc(=O)n3C)cc1	?	0
CCOC(=O)CCCOc1cccn2c(=O)c(-c3cc(C)n(-c4ccccc4)n3)c(C)nc12	25.1µM	0
Fc1cccc(Nc2ncc(-c3cncnc3)c3c2OCC3)c1	-	0
c1ccc(-c2cnc(Nc3cccnc3)c3c2CCO3)cc1	?	0
COc1ccc(CCc2nc3nccc(-c4ccc(OC)cc4)n3n2)cc1	25.1µM	0
CCOc1nccn2c(-c3ccc(CNC(=O)c4ccnn4C)cc3)cnc12	39.8µM	0
O=C(O)C1CCN(C(=O)CCl)CC1	0	-
CCCCNC(=O)c1ccc2c(c1)n(Cc1ccc(F)cc1)c(=O)c1ccnn12	22µM	0
CN(c1ccccc1)c1ccc2nnc(-c3cc(C(=O)NCc4ccncc4)ccn3)n2n1	31.6µM	0
CCOC(=O)c1cc(S(=O)(=O)Nc2ccc(OCc3ccccc3)cc2)[nH]n1	0	-
CCCCNCc1ccc(-c2ccc(C(C)O)cc2)o1 (stereo not drawn)	0	-
COc1ccc(-c2cn(C)c(=O)n3cc(COc4ccnn4C)nc23)cc1OC	35.5µM	0
C=CCCC(CN1CCCOCC1)Oc1ccc(C#N)cn1 (stereo not drawn)	0	0
O=C1CN(C(=O)c2cnc3ccccn3c2=O)CCN1Cc1ccc(F)cc1	28µM	0
SMILES	KDM5B inh	IP6K1 inh
CC(=O)c1cccc(NC(=O)c2ccc(Cl)c(S(=O)(=O)N3CCOCC3)c2)c1	0	0
COc1ccc(-c2[nH]ncc2C(=O)N2CC[C@H](CO)[C@H](NC(=O)C3CC3)C2)cc1	0	0
Cc1cnc(C)c(N2CCC(COc3cnc4c(ccn4CC(N)=O)c3)CC2)n1	35µM	0
Cc1ccc(Cn2c(C(C)NC(=O)c3ccccc3)nc3ccccc32)cc1 (stereo not drawn)	0	0
O=C(Cn1cnnn1)NCc1ccc(-c2cnc3c(Oc4ccccc4)nccn23)cc1	?	0
O=C1c2ccccc2CN1C(CO)c1ccccc1 (stereo not drawn)	0	-
CC(=O)Nc1cccc(-c2nc(-c3c(C)noc3C)cc3c2cc(-c2ccccc2)n3C)c1	35.5µM	0
Cc1cnn(CCC(=O)N2CCC(Oc3ccccc3)(C(=O)O)CC2)c1	0	0
COc1ccc(C(=O)NCc2nnc3ccc(-c4ccc(C)c(C)c4)nn23)cc1F	32µM	0
CN(C)C(=O)N1CCC2(CC1)CN(C(=O)c1cccc3[nH]ccc13)Cc1ccccc1O2	50µM	0
Cc1cc2nc3n(c(=O)c2n1CC(=O)NCCc1ccc(Cl)cc1)CCCCC3	0	0
O=C(NC1CC(c2nnc(CO)n2C2CC2)C1)c1csc(-c2ccccc2)n1 (stereo not drawn)	0	0
Clc1ccccc1CN1CC[C@H](c2nnc(-c3ccccc3)o2)C1	0	0
CN(C)c1cccc(-c2nc(-c3nnn4c3COC(c3ccc(Cl)cc3)C4)no2)c1 (stereo not drawn)	?	0
Fc1ccc(CN2CCn3c(nnc3C3CCCNC3)C2)cc1 (stereo not drawn)	25.1µM!	0
O=C(/C=C/c1ccc(OCCCF)cc1)N1CCN(Cc2ccccc2)CC1	0	-
CNC(=O)c1cc(C)nc2onc(C3CCCN3C(=O)c3ccc(F)cc3)c12 (stereo not drawn)	-	0
COc1ccccc1C(=O)N1CCC(n2cc(-c3nc(C(C)C)no3)nn2)CC1	0	0
COc1cccc(NC(=O)C2(C)CCc3cnc(N4CCOCC4)nc32)c1 (stereo not drawn)	28µM	0
CCc1ccc(S(=O)(=O)[C@H]2CS(=O)(=O)C[C@@H]2N2CCN(c3ncccn3)CC2)cc1	0	-
CC1(CCCCc2ccccc2)COc2ccc(C(=O)NCc3ccncc3)cc2N1 (stereo not drawn)	32µM	0
Fc1ccc(-c2cncc(CN3CCN(c4cccc5c4OCCO5)CC3)c2)cc1	-	0
COc1ccccc1C(=O)Nc1ccnn1C1CCN(c2cnccn2)CC1	28µM	0
O=C(C1CCCN1C(=O)Nc1ccccc1)N1CCCC(c2nc3ncccc3[nH]2)C1 (stereo not drawn)	-	0
CCn1cc(CN2CCC3(CC2)CN(C)CC3COC)cn1 (stereo not drawn)	25.1µM	0
SMILES	KDM5B inh	IP6K1 inh
O=C(c1ccccn1)N1CCOc2c(O)cc(-c3cccc(Cl)c3)cc2C1	?	0
O=C(NCc1ccsc1)c1nc(-c2ccc(Cl)cc2)c2cnccn12	0	0
CCn1cc(-c2cc3c(cn2)CN(CCc2ccccc2)CCN3)cn1	35.5µM	0
O=C(O)CCn1ncc2cc(OCC3CCN(C(=O)C4CCCC4)CC3)ccc21	0	0
CC1CCN(c2nc3c(c(=O)n(Cc4ccccc4F)c(=O)n3C)n2C)CC1	0	-
COc1ccc([C@H]2CN(C(=O)C3(c4ccc(F)cc4)CC3)C[C@@H]2N)cc1	0	0
Cc1ccc(C(=O)N2CCN(c3nnc4cccc(C)n34)CC2)cc1F	28µM	0
CC(C)NC(=O)c1nc(-c2cccnc2)c2cnccn12	35µM	0
CCc1ccccc1NC(=O)CSc1nnc(-c2cc3cccc(OC)c3o2)n1N	0	-
Cc1ccc(N/C(=C\C(=O)c2ccc(Br)cc2)C(F)(F)F)cc1	0	-
CN1C(=O)CCCCC1C(=O)NCC1CCN(Cc2cccc(F)c2)CC1 (stereo not drawn)	0	0
CCN1CCC2(CCC1=O)CN(C(=O)c1ccc(CSC)o1)CCN2C (stereo not drawn)	?	0
CCc1noc(-c2ccn3c(CNC(=O)c4cc(F)ccc4F)nnc3c2)n1	0	0
Cc1cc(C)cc(OCC(=O)Nc2nc3c(s2)CC(C(C)(C)C)CC3)c1 (stereo not drawn)	?	0
COc1ccc(-c2cn(C)c(=O)n3cc(COc4ccnn4C)nc23)cc1	?	0
Cc1cc(S(=O)(=O)NCc2ccccc2Cn2cccn2)ccc1Br	0	-
Cc1nn(C)c2nc(-c3ccccn3)nc(NCC(c3ccco3)N(C)C)c12 (stereo not drawn)	?	0
O=S(=O)(c1ccccc1)N1CCC2(CC1)CC(OCC1CC1)CCO2 (stereo not drawn)	0	0
CN(C(=O)CN1CCN(Cc2ccccc2)CC1)c1ccccc1C(=O)NCc1ccco1	0	-

Compound activity deposited in PubChem BioAssay by National Center for Advancing Translational Sciences (NCATS).
